The results in this text go back to PubChem BioAssay (NCATS).

Assay [1] concerns the target Cytochrome P450 2D6 (Homo sapiens) (UniProt P10635). As to the kind of experiment: Cytochrome P450 family 2 subfamily D member 6 (CYP2D6) small molecule antagonists: luciferase biochemical (cell-free) qHTS assay (AID 1645840; active = well fitted curve in the direction sought with a large enough effect in the repeat runs; an effect the other way counts as inactive or inconclusive; also: nearly all actives have a fitted effect of over 55% in size; also: potency is read from the fitted curve at half-maximal effect; as to activity change, negative = inhibition: % is scaled to controls: 0 for no effect and ±100 for the full control effect). Summed up: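 P450-Glo luminescent screen: recombinant CYP2D6 enzyme–proluciferin substrate mix preincubated with compound 10 min at room temperature, then NADPH regeneration added for 1 h at room temperature. Detection reagent added for 20 min; luciferin light read as relative luminescence units.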
Background: In qHTS, concentration-response curves come from the screen itself.

For assay [2], the target named is Cytochrome P450 2C9 (Homo sapiens) (UniProt P11712). As to the kind of experiment: Cytochrome P450 family 2 subfamily C member 9 (CYP2C9) small molecule antagonists: luciferase biochemical (cell-free) qHTS assay (AID 1645842; active = well fitted curve in the direction sought with a large enough effect in the repeat runs; an effect the other way counts as inactive or inconclusive; also: nearly all actives have a fitted effect of over 55% in size; also: potency is read from the fitted curve at half-maximal effect; as to activity change, negative = inhibition: % is scaled to controls: 0 for no effect and ±100 for the full control effect). Summed up: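 Luminescence, after 20 min with luciferin detection reagent, reflected CYP2C9 turnover during a 1 h NADPH-driven reaction at 37C. Enzyme-substrate mix contained 0.4% bovine serum albumin and was preincubated with compound 10 min at room temperature.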
Sequence of Cytochrome P450 2C9 (Homo sapiens) (P11712 whole entry, looked up): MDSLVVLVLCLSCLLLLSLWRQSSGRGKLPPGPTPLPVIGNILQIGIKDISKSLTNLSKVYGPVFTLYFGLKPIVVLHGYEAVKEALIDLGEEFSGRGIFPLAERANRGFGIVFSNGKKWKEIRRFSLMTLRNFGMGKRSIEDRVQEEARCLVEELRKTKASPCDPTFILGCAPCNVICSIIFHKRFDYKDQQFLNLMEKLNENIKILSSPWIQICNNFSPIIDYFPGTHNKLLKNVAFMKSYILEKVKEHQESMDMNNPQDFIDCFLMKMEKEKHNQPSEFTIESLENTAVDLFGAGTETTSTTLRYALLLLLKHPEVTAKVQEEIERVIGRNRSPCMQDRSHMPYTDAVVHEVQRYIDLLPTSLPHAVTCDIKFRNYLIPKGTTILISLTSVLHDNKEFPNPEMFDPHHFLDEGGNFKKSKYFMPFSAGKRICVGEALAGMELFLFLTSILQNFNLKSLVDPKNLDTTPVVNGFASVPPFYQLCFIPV

For assay [3], the target named is Rap guanine nucleotide exchange factor 3 (Homo sapiens) (UniProt O95398). As to the kind of experiment: Confirmatory qHTS for antagonist of cAMP-regulated guanine nucleotide exchange factor 3 (EPAC1) (AID 1645880). Also: nearly all actives have a fitted effect of over 55% in size. Also: potency is read from the fitted curve at half-maximal effect. Summed up: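 Nucleotide exchange uses 100 nM EPAC1, 250 nM RAP1B-BODIPY-GDP and 50 uM GDP, with compounds in a concentration-titration series. After 5 min at room temperature, fluorescence (480 nm ex/540 nm em) is read every 5 min for 30 min. Data are normalized to control ATA and DMSO.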
Sequence of Rap guanine nucleotide exchange factor 3 (Homo sapiens) (O95398 whole entry, looked up): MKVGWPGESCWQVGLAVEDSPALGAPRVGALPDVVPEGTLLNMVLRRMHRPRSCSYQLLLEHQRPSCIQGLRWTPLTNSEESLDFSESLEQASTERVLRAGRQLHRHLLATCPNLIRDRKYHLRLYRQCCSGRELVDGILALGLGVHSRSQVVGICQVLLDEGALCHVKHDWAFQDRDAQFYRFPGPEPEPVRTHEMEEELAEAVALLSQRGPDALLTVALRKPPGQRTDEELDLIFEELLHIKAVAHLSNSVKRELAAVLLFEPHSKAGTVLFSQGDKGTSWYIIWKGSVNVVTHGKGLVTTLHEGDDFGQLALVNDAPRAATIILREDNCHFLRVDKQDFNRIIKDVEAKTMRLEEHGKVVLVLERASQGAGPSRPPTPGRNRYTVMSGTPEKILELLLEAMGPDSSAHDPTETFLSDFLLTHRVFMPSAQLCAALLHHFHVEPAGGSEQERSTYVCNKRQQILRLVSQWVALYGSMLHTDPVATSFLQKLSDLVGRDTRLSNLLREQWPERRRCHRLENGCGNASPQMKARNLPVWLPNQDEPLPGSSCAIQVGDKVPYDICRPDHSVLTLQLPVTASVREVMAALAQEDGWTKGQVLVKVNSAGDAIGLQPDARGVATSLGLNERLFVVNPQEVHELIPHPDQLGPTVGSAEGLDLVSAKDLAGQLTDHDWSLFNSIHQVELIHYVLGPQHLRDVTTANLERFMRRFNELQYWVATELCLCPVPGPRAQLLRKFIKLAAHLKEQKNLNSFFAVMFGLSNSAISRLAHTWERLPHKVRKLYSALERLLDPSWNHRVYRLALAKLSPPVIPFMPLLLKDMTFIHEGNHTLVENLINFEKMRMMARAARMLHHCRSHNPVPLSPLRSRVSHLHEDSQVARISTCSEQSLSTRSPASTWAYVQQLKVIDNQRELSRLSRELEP

In assay [4] the target is Rap guanine nucleotide exchange factor 4 (Homo sapiens) (UniProt Q8WZA2). As to the kind of experiment: Confirmatory qHTS for agonist of cAMP-regulated guanine nucleotide exchange factor 4 (EPAC2) (AID 1645884).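 Also: nucleotide exchange releases bodipy-GDP from Rap1 and this lowers its fluorescence; nearly all actives have a fitted effect of over 65% in size.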 Also: potency is read from the fitted curve at half-maximal effect. As to activation: % is scaled to controls: 0 for no effect and ±100 for the full control effect.
Sequence of Rap guanine nucleotide exchange factor 4 (Homo sapiens) (Q8WZA2 whole entry, looked up): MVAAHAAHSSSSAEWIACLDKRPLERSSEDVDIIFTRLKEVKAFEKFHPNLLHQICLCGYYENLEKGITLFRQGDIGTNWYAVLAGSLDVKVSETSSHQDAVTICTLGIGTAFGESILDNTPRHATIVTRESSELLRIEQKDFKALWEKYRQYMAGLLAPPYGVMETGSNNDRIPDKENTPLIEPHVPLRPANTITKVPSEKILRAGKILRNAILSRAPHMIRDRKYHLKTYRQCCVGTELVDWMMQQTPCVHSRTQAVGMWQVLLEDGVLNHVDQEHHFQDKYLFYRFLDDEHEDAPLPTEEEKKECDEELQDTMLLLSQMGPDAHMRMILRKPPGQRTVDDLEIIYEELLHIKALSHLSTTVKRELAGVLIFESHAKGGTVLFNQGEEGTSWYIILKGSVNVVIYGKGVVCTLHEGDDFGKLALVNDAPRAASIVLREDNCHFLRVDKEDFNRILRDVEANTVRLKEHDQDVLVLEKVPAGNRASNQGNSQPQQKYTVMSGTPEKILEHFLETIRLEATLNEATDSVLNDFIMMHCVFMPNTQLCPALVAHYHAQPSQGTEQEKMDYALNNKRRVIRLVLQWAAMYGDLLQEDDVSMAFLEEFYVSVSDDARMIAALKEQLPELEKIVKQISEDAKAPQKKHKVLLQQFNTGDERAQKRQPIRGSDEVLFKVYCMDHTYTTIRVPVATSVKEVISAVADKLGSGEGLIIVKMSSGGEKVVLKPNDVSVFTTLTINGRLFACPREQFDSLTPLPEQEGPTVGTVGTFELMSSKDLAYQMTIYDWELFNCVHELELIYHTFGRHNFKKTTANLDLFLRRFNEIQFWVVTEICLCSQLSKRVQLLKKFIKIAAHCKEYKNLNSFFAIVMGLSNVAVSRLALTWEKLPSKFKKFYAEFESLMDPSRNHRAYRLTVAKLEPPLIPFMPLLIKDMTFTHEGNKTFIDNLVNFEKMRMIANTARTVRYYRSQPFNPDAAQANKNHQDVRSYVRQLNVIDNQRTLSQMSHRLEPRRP
For assay [5] the target is unchanged. The assay can be described thus: Confirmatory qHTS for antagonist of cAMP-regulated guanine nucleotide exchange factor 4 (EPAC2) (AID 1645885). Also: nearly all actives have a fitted effect of over 25% in size. Also: potency is read from the fitted curve at half-maximal effect. As to activity change, negative = inhibition: % is scaled to controls: 0 for no effect and ±100 for the full control effect.
Assay [6] is described as follows: Primary qHTS for inhibitors of nuclear receptor binding SET domain protein 2 (NSD2) in an RCH-ACV wild type WT cells (2C) (AID 1645877). Also: nearly all actives have a fitted effect of over 70% in size. Also: potency is read from the fitted curve at half-maximal effect.
Assay [7] is described as follows: Primary qHTS for inhibitors of nuclear receptor binding SET domain protein 2 (NSD2) in an isogenic RCH-ACV NSD2 p.E1099K mutant (9B) (AID 1645876). Also: nearly all actives have a fitted effect of over 70% in size. Also: potency is read from the fitted curve at half-maximal effect.
Assay [8] deals with Rap guanine nucleotide exchange factor 3 (Homo sapiens) (UniProt O95398). The assay can be described thus: Confirmatory qHTS for agonist of cAMP-regulated guanine nucleotide exchange factor 3 (EPAC1) (AID 1645881).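 Also: EPAC1 catalysed release of BODIPY-GDP from Rap1B seen as fluorescence loss; 100% = effect of cAMP agonist control; nearly all actives have a fitted effect of over 75% in size.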
Assay [9] addresses Catechol O-methyltransferase (Homo sapiens) (UniProt P21964). As to the kind of experiment: Confirmatory Screen for Target Class Profiling of Small Molecule Inhibitors of Methyltransferases (AID 1745852; calls by dose curve). The conditions noted are these: MTase-Glo luminescence, SAH detection, recombinant enzyme; measured here: COMT max response; stronger effect = lower value.
The target in assay [10] is Guanidinoacetate N-methyltransferase (Homo sapiens) (UniProt Q14353). The assay is described as above. Conditions: MTase-Glo luminescence, SAH detection, recombinant enzyme; at 57.3 µM (top of the series).
Assay [11] addresses Nicotinamide N-methyltransferase (Homo sapiens) (UniProt P40261). Described as above. The conditions noted are these: MTase-Glo luminescence, SAH detection, recombinant enzyme; measured here: NNMT max response; stronger effect = lower value.
The target of assay [12] is Phenylethanolamine N-methyltransferase (Homo sapiens) (UniProt P11086). The description is as above. The conditions noted are these: MTase-Glo luminescence, SAH detection, recombinant enzyme; measured here: PNMT max response; stronger effect = lower value.
Sequence of Phenylethanolamine N-methyltransferase (Homo sapiens) (P11086 whole entry, looked up): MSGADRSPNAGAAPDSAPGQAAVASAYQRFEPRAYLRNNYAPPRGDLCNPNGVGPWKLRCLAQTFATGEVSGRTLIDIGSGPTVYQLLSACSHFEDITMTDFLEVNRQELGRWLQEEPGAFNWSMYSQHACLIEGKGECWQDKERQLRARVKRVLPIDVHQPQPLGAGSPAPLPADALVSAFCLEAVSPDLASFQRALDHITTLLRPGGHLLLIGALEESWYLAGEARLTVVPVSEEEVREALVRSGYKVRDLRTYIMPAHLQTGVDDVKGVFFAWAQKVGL
Assay [13] can be described thus: Viability counterscreen for antagonist of constitutive androstane receptor (CAR) against the NCATS DSHEA and TCM libraries (AID 1794837).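 Also: compound exposure lasted 24 h before viability reading; 0% is about no effect.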 Summed up: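 Viability was measured by CellTiter-Fluor fluorescence (405/540 nm, 1 hr) in HepG2-CYP2B6-hCAR cells. Cells were co-treated 24 hr with 48 uM CITCO (final), antagonist mode, and test substances.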
A general note: A counterscreen serves to expose hits that act by an unwanted route or on another target.

Assay [14] has as its target Rap guanine nucleotide exchange factor 3 (Homo sapiens) (UniProt O95398). The assay can be described thus: Counterscreen qHTS for antagonist of cAMP-regulated guanine nucleotide exchange factor 3 (EPAC1) (AID 1645888).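 Also: fluorescence loss as bound BODIPY-GDP is released from Rap1B; % of control where 0% means no effect.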 Summed up:
(§1)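 Rap1B-BODIPY-GDP 250 nM + GDP 50 uM; cpds 7-pt, final 9.74 nM–152 uM (activator mode) or from 7.32 nM upwards (inhibitor mode); RT; FI 480/540 nm at 5 and 30 min, then ± cAMP, reread.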

Assay [15] can be described thus: NCATS anti-infectives library activity on the primary C. elegans qHTS viability assay (AID 1745855; calls by dose curve; also: potency is read from the fitted curve at half-maximal effect). In a few lines: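 Viability read-out is GFP fluorescence of PE254-GFP-FLuc C. elegans, measured by laser cytometry (488 nm) at day 0, 3 and 7. Ten L1 worms per well were incubated 7 days at 21 °C with compounds and bacterial capsules in S medium.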
Assay [16] addresses Rap guanine nucleotide exchange factor 3 (Homo sapiens) (UniProt O95398). The assay can be described thus: Counterscreen qHTS for agonist of cAMP-regulated guanine nucleotide exchange factor 3 (EPAC1) (AID 1645889). Also: % of control where 0% means no effect; nearly all actives have a fitted effect of over 40% in size. Summed up: as §1

“And” between values parts separate entries of the source, which are not always exact repeats. Equal values may be shown once. Records with an inconclusive call do not appear. A structure can be active in one record and inactive in another. The source made the active and inactive calls. Unless noted, calls follow the shape of the dose curve; as a rule, active = well fitted curve in the direction sought with a large enough effect; inconclusive = small, poorly fitted or top-dose-only effect, or another doubt; inactive = no such curve, though single readings can be large; an effect the other way counts as inactive or inconclusive.

Sequence of Cytochrome P450 2D6 (Homo sapiens) (P10635 whole entry, looked up): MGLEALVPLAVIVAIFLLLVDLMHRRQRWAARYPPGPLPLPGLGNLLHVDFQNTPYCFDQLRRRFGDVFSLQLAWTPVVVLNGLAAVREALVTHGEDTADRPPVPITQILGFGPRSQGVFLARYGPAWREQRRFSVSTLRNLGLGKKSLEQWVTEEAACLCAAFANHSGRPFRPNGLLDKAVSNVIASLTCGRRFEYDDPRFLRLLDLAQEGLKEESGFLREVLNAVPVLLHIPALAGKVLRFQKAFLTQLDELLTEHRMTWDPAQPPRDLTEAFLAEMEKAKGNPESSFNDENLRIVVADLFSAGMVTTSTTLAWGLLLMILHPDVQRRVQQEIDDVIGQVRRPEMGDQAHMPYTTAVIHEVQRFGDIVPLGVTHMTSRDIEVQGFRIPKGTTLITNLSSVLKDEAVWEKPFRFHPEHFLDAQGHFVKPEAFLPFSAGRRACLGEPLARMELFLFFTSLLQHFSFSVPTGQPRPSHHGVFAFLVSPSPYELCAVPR
Sequence of Catechol O-methyltransferase (Homo sapiens) (P21964 whole entry, looked up): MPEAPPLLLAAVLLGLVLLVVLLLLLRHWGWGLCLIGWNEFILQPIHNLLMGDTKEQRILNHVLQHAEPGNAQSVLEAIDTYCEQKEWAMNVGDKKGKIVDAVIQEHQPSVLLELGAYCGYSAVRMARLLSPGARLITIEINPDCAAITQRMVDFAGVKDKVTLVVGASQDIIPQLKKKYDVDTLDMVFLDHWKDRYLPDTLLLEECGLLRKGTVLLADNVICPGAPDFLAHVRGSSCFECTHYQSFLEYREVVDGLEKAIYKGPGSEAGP
Sequence of Nicotinamide N-methyltransferase (Homo sapiens) (P40261 whole entry, looked up): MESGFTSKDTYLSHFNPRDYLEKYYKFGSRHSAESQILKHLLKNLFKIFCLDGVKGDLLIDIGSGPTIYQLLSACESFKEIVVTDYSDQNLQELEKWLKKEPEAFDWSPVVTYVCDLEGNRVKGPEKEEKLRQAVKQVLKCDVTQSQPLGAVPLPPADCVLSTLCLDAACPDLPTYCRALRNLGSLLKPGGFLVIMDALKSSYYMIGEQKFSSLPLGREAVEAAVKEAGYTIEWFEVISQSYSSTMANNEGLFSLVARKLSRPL

As for `Cc1cc(N)c2cc(NC(=O)Nc3ccc4nc(C)cc(N)c4c3)ccc2n1`, the Potency in assay [1] was 8.71 µM (active); in assay [3], 25 µM (active); in assay [4], 25.1 µM (active); in [5], 35 µM (active). The Potency result in [2] was “inactive”.
Take `CN1CCCC(CC2c3ccccc3Sc3ccccc32)C1` (configuration not stated): the Potency in [1] is 0.0692 µM (active); in [6], 18.8 µM (active). Besides, the Potency result in assay [2] is “inactive”.
With `Cc1c(F)c(N2CCNC(C)C2)cc2c1c(=O)c(C(=O)O)cn2C1CC1` (configuration not stated), the Potency result in [1], in assay [2], in [7] and in assay [6] was “inactive” in each case.
Turning to `C[C@]12C=CC(=O)C=C1CC[C@@H]1[C@@H]2[C@@H](O)C[C@@]2(C)[C@H]1CC[C@]2(O)C(=O)CO`, the Potency result in [1] and in [2] was “inactive” each time. Besides, in assay [6], the Potency was 42.2 nM (active) and 209 nM (active).
Take `CC(C)C[C@H]1C(=O)N2CCC[C@H]2[C@]2(O)O[C@](NC(=O)[C@@H]3C=C4c5cccc6[nH]c(Br)c(c56)C[C@H]4N(C)C3)(C(C)C)C(=O)N12`: the Potency entry in assay [1], in assay [3], in assay [4] and in assay [5] was “inactive” each time. Also, the Potency in [2] is 3.38 µM (active). Moreover, the outcome in assay [8] was “inactive”. Also, the activity in assay [9] was 7.86%; in assay [11], -2.85%; in [12], 4.08%. Further, in assay [10], the activity change, negative = inhibition was 3.94%.
For `Nc1ccc(C(=O)O)cc1`, the Potency entry in assay [1], in assay [2], in [7] and in assay [6] was “inactive” in each case. For the same compound, in assay [13], the outcome is “inactive”.
Take `C[C@]12CCC(=O)C=C1CC[C@H]1[C@@H]3CC[C@](O)(C(=O)CO)[C@@]3(C)C[C@H](O)[C@@]12F`: the Potency entry in assay [1] and in assay [2] was “inactive” each time. Moreover, the Potency in assay [6] was 0.0106 µM (active).
Regarding `O=c1[nH]c(=O)n([C@H]2C[C@H](O)[C@@H](CO)O2)cc1C(F)(F)F`, the Potency entry in assay [1] and in [2] was “inactive” throughout. Moreover, the Potency in [7] is 596 nM (active) and 1.05 µM (active); in assay [6] it was 106 nM (active) and 662 nM (active).
Consider `CCCCCCc1ccc(O)cc1O`, for which the Potency in assay [1] was 4.9 µM (active); in assay [2] it was 8.71 µM (active); in [7] it was 13.3 µM (active); in [5] it was 39.3 µM (active). For the same compound, the outcome in [8] was “inactive”. Besides, the Potency result in assay [4] is “inactive”.
For the compound `O=C(Nc1ccc(Oc2ccc(Cl)cc2)c(Cl)c1)c1cc(I)cc(I)c1O`, the Potency in assay [1] is 19.5 µM (active); in assay [3], 30.1 µM (active). In addition, the Potency result in assay [2], in assay [7], in assay [6] and in assay [4] was “inactive” throughout. Besides, the outcome in assay [8] and in [14] was “inactive” in each case.
As to `CCOC(=O)OC(C)OC1=C(C(=O)Nc2ccccn2)N(C)S(=O)(=O)c2ccccc21` (configuration not stated), the Potency result in [1], in assay [7] and in assay [6] was “inactive” throughout.
Consider `NC(=NCCCCCCN=C(N)/N=C(\N)Nc1ccc(Cl)cc1)/N=C(\N)Nc1ccc(Cl)cc1`, for which the Potency in assay [1] is 2.45 µM (active); in assay [2], 24.5 µM (active); in assay [7], 2.99 µM (active) and 3.65 µM (active); in assay [6] it was 5.96 µM (active) and 3.65 µM (active); in assay [15], 11.5 µM (active). Further, the activity is -5.42% in assay [9], -51.5% in [11] and -67.4% in assay [12]. For the same compound, in assay [10], the activity change, negative = inhibition was 0.888%.
In the case of `COc1ccc(CN2CCN(C(c3ccc(F)cc3)c3ccc(F)cc3)CC2)c(OC)c1OC`, the Potency in [1] was 2.19 µM (active); in [2], 11 µM (active); in [6], 16.3 µM (active).
In the case of `c1ccc(-c2ccc(C(c3ccccc3)n3ccnc3)cc2)cc1` (configuration not stated), the Potency in assay [1] is 0.246 µM (active); in assay [2], 0.0245 µM (active); in [7], 21.1 µM (active); in assay [6], 13.3 µM (active); in [5], 13.9 µM (active) and inactive. In addition, the Potency result in assay [3], in assay [4] and in assay [16] was “inactive” in each case. In addition, the outcome in assay [8] and in [14] was “inactive” each time.
In the case of `CC1(C)O[C@@H]2C[C@H]3[C@@H]4C[C@H](F)C5=CC(=O)CC[C@]5(C)[C@H]4[C@@H](O)C[C@]3(C)[C@]2(C(=O)CO)O1`, the Potency entry in [1] and in assay [2] was “inactive” each time. For the same compound, in assay [6], the Potency was 0.0094 µM (active).
As to `CCN(CC)CCOc1ccc(C(O)(Cc2ccc(Cl)cc2)c2ccc(C)cc2)cc1` (configuration not stated), the Potency in assay [1] is 0.617 µM (active); in assay [7], 5.31 µM (active); in assay [6], 2.66 µM (active).
On to `C#C[C@]1(OC(C)=O)CC[C@H]2[C@@H]3CCC4=C[C@@H](OC(C)=O)CC[C@@H]4[C@H]3CC[C@@]21C`, for which the Potency result in assay [1], in [3], in assay [4] and in [5] was “inactive” throughout. The results for the Potency in [2] and in assay [6] were 13.6 µM (active) and 18.8 µM (active), respectively. In assay [8], the outcome is “inactive”.
Take `CCCCOc1cc(C(=O)NCCN(CC)CC)c2ccccc2n1`: the Potency is 8.71 µM (active) in assay [1] and 23.7 µM (active) in assay [6]. The Potency result in assay [2] is “inactive”.
For the compound `C=C1C[C@H]2[C@@H]3C=C(C)C4=CC(=O)CC[C@]4(C)[C@H]3CC[C@]2(C)[C@@]1(OC(C)=O)C(C)=O`, the Potency result in [1] was “inactive”. Further, the Potency in [7] was 23.7 µM (active); in assay [6], 4.22 µM (active).
`O=C(OCCOCCO)c1ccccc1Nc1cccc(C(F)(F)F)c1`: the Potency is 27.5 µM (active) in assay [1], 17.4 µM (active) in assay [2] and 16.8 µM (active) in assay [6].
Turning to `CC(Cc1cccc(C(F)(F)F)c1)NCCOC(=O)c1ccccc1` (configuration not stated), the Potency was 0.0069 µM (active) in assay [1], 19.5 µM (active) in assay [2] and 49.4 µM (active) in [5]. Moreover, the outcome in assay [8] is “inactive”. In addition, the Potency entry in [4] was “inactive”.
For the compound `CCC(=O)c1c(O)cc(O)cc1O`, the Potency in assay [1] is 24.5 µM (active); in assay [2] it was 15.5 µM (active). The Potency result in assay [7] and in assay [6] was “inactive” in each case.
Turning to `CCCCC(=O)O[C@]1(C(=O)CO)CC[C@H]2[C@@H]3CCC4=CC(=O)CC[C@]4(C)[C@H]3[C@@H](O)C[C@@]21C`, the Potency entry in assay [1] is “inactive”. The Potency in assay [6] was 0.106 µM (active).
For the compound `Oc1ccc(Cl)cc1Sc1cc(Cl)ccc1O`, the Potency in assay [1] is 12.3 µM (active); in [2], 12.3 µM (active); in assay [7], 18.8 µM (active); in assay [5] it was 31.2 µM (active). Also, the outcome in [8] was “inactive”. In assay [4], the Potency result was “inactive”. Further, the activity change, negative = inhibition in assay [5] is -4.98% [at 12.7 µM] (inactive). Moreover, the activation in [16] is 18.9% [at 30.8 µM] (inactive).
